Test results as given in PMC11006913.

Experiments:
Assay in all cases: PBM; 200 nM protein, PBS
Conditions in all cases: dsDNA, one strand shown
HOXB9 [1] = target: HOXB9 (Homo sapiens, UniProt P17482 171-250, T197M)
HOXC9 [2] = target: HOXC9 (Homo sapiens, UniProt P31274 178-260, K195R)
HOXC10 [3] = target: HOXC10 (Homo sapiens, UniProt Q9NYD6 254-340)
HOXB9 [4] = target: HOXB9 (Homo sapiens, UniProt P17482 171-250)
HOXC9 [5] = target: HOXC9 (Homo sapiens, UniProt P31274 178-260)
HOXD13 [6] = target: HOXD13 (Homo sapiens, UniProt P35453 263-343, T313R)
HOXD13 (Homo sapiens, UniProt P35453 263-343, T313R), sequence (P35453 263-343 T313R): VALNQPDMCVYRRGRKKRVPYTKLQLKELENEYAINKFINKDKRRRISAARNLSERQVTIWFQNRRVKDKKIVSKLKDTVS

HOXC9 [7] = target: HOXC9 (Homo sapiens, UniProt P31274 178-260, R193K)
HOXC9 (Homo sapiens, UniProt P31274 178-260, R193K), sequence (P31274 178-260 R193K): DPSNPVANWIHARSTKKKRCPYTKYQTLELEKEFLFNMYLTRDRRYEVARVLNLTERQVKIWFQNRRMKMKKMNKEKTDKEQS

HOXD13 [8] = target: HOXD13 (Homo sapiens, UniProt P35453 263-343)
HOXD13 (Homo sapiens, UniProt P35453 263-343), sequence (P35453 263-343): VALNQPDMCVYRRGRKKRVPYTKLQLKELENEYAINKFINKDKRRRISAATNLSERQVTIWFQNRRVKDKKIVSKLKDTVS

HOXC10 [9] = target: HOXC10 (Homo sapiens, UniProt Q9NYD6 254-340, K271E)
HOXC10 (Homo sapiens, UniProt Q9NYD6 254-340, K271E), sequence (Q9NYD6 254-340 K271E): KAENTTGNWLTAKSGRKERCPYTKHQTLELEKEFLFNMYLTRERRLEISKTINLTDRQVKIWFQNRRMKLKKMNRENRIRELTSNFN

HOXD13 [10] = target: HOXD13 (Homo sapiens, UniProt P35453 263-343, T313A)
HOXD13 (Homo sapiens, UniProt P35453 263-343, T313A), sequence (P35453 263-343 T313A): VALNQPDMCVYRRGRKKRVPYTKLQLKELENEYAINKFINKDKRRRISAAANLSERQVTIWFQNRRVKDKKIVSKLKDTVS

HOXB9 [11] = target: HOXB9 (Homo sapiens, UniProt P17482 171-250, R186Q)
HOXB9 (Homo sapiens, UniProt P17482 171-250, R186Q), sequence (P17482 171-250 R186Q): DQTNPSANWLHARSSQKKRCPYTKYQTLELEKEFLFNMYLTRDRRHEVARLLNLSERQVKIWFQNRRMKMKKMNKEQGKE

HOXC9 [12] = target: HOXC9 (Homo sapiens, UniProt P31274 178-260, R222W)
HOXC9 (Homo sapiens, UniProt P31274 178-260, R222W), sequence (P31274 178-260 R222W): as the sequence (P31274 178-260 R193K) above, with K16R, R45W counted along it

HOXC10 (Homo sapiens, UniProt Q9NYD6 254-340), sequence (Q9NYD6 254-340): as the sequence (Q9NYD6 254-340 K271E) above, with E18K counted along it
HOXC9 (Homo sapiens, UniProt P31274 178-260), sequence (P31274 178-260): as the sequence (P31274 178-260 R193K) above, with K16R counted along it
HOXB9 (Homo sapiens, UniProt P17482 171-250, T197M), sequence (P17482 171-250 T197M): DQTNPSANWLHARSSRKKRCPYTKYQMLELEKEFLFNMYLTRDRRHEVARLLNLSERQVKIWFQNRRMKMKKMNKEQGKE
HOXC9 (Homo sapiens, UniProt P31274 178-260, K195R), sequence (P31274 178-260 K195R): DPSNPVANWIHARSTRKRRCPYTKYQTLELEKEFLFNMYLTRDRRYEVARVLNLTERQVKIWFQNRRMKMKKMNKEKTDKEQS
HOXB9 (Homo sapiens, UniProt P17482 171-250), sequence (P17482 171-250): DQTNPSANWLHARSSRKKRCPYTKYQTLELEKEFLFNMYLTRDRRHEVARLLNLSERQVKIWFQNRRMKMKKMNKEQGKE

| Sequence | binding signal (HOXB9 [1]) | binding signal (HOXC9 [2]) | binding signal (HOXC10 [3]) | binding signal (HOXB9 [4]) | binding signal (HOXC9 [5]) | binding signal (HOXD13 [6]) | binding signal (HOXC9 [7]) | binding signal (HOXD13 [8]) | binding signal (HOXC10 [9]) | binding signal (HOXD13 [10]) | binding signal (HOXB9 [11]) | binding signal (HOXC9 [12]) |
| --- | --- | --- | --- | --- | --- | --- | --- | --- | --- | --- | --- | --- |
| ATTTATGA | 9.81 upbm affinity estimate (log intensity, higher = more binding, comparable within an allelic series) | 12.5 upbm affinity estimate (log intensity, higher = more binding, comparable within an allelic series) | 12.4 upbm affinity estimate (log intensity, higher = more binding, comparable within an allelic series) | 11.8 upbm affinity estimate (log intensity, higher = more binding, comparable within an allelic series) | 12.7 upbm affinity estimate (log intensity, higher = more binding, comparable within an allelic series) | 10.9 upbm affinity estimate (log intensity, higher = more binding, comparable within an allelic series) | 12.6 upbm affinity estimate (log intensity, higher = more binding, comparable within an allelic series) | 12 upbm affinity estimate (log intensity, higher = more binding, comparable within an allelic series) | 11.7 upbm affinity estimate (log intensity, higher = more binding, comparable within an allelic series) | 11.8 upbm affinity estimate (log intensity, higher = more binding, comparable within an allelic series) | 11.5 upbm affinity estimate (log intensity, higher = more binding, comparable within an allelic series) | 11.1 upbm affinity estimate (log intensity, higher = more binding, comparable within an allelic series) |
| GTCATAAA | 9.98 upbm affinity estimate (log intensity, higher = more binding, comparable within an allelic series) | 13.1 upbm affinity estimate (log intensity, higher = more binding, comparable within an allelic series) | 12.9 upbm affinity estimate (log intensity, higher = more binding, comparable within an allelic series) | 12.5 upbm affinity estimate (log intensity, higher = more binding, comparable within an allelic series) | 13.1 upbm affinity estimate (log intensity, higher = more binding, comparable within an allelic series) | 10.9 upbm affinity estimate (log intensity, higher = more binding, comparable within an allelic series) | 13.1 upbm affinity estimate (log intensity, higher = more binding, comparable within an allelic series) | 12.1 upbm affinity estimate (log intensity, higher = more binding, comparable within an allelic series) | 12.4 upbm affinity estimate (log intensity, higher = more binding, comparable within an allelic series) | 11.8 upbm affinity estimate (log intensity, higher = more binding, comparable within an allelic series) | 12.2 upbm affinity estimate (log intensity, higher = more binding, comparable within an allelic series) | 11.2 upbm affinity estimate (log intensity, higher = more binding, comparable within an allelic series) |
| ATAATAAA | 9.88 upbm affinity estimate (log intensity, higher = more binding, comparable within an allelic series) | 12.7 upbm affinity estimate (log intensity, higher = more binding, comparable within an allelic series) | 12.5 upbm affinity estimate (log intensity, higher = more binding, comparable within an allelic series) | 11.9 upbm affinity estimate (log intensity, higher = more binding, comparable within an allelic series) | 12.7 upbm affinity estimate (log intensity, higher = more binding, comparable within an allelic series) | 10.8 upbm affinity estimate (log intensity, higher = more binding, comparable within an allelic series) | 12.7 upbm affinity estimate (log intensity, higher = more binding, comparable within an allelic series) | 11.8 upbm affinity estimate (log intensity, higher = more binding, comparable within an allelic series) | 11.9 upbm affinity estimate (log intensity, higher = more binding, comparable within an allelic series) | 11.6 upbm affinity estimate (log intensity, higher = more binding, comparable within an allelic series) | 11.5 upbm affinity estimate (log intensity, higher = more binding, comparable within an allelic series) | 11.2 upbm affinity estimate (log intensity, higher = more binding, comparable within an allelic series) |
| CTCGTAAA | 9.72 upbm affinity estimate (log intensity, higher = more binding, comparable within an allelic series) | 12.6 upbm affinity estimate (log intensity, higher = more binding, comparable within an allelic series) | 12.6 upbm affinity estimate (log intensity, higher = more binding, comparable within an allelic series) | 12 upbm affinity estimate (log intensity, higher = more binding, comparable within an allelic series) | 12.9 upbm affinity estimate (log intensity, higher = more binding, comparable within an allelic series) | 11.3 upbm affinity estimate (log intensity, higher = more binding, comparable within an allelic series) | 12.7 upbm affinity estimate (log intensity, higher = more binding, comparable within an allelic series) | 12.7 upbm affinity estimate (log intensity, higher = more binding, comparable within an allelic series) | 11.9 upbm affinity estimate (log intensity, higher = more binding, comparable within an allelic series) | 12.6 upbm affinity estimate (log intensity, higher = more binding, comparable within an allelic series) | 11.4 upbm affinity estimate (log intensity, higher = more binding, comparable within an allelic series) | 11.1 upbm affinity estimate (log intensity, higher = more binding, comparable within an allelic series) |
| CATAAAAA | 9.93 upbm affinity estimate (log intensity, higher = more binding, comparable within an allelic series) | 12.8 upbm affinity estimate (log intensity, higher = more binding, comparable within an allelic series) | 12.6 upbm affinity estimate (log intensity, higher = more binding, comparable within an allelic series) | 12.4 upbm affinity estimate (log intensity, higher = more binding, comparable within an allelic series) | 13 upbm affinity estimate (log intensity, higher = more binding, comparable within an allelic series) | 10.7 upbm affinity estimate (log intensity, higher = more binding, comparable within an allelic series) | 13 upbm affinity estimate (log intensity, higher = more binding, comparable within an allelic series) | 11.8 upbm affinity estimate (log intensity, higher = more binding, comparable within an allelic series) | 12 upbm affinity estimate (log intensity, higher = more binding, comparable within an allelic series) | 11.6 upbm affinity estimate (log intensity, higher = more binding, comparable within an allelic series) | 12 upbm affinity estimate (log intensity, higher = more binding, comparable within an allelic series) | 11.4 upbm affinity estimate (log intensity, higher = more binding, comparable within an allelic series) |
| GCTATAAA | 9.72 upbm affinity estimate (log intensity, higher = more binding, comparable within an allelic series) | 12.7 upbm affinity estimate (log intensity, higher = more binding, comparable within an allelic series) | 12.2 upbm affinity estimate (log intensity, higher = more binding, comparable within an allelic series) | 12 upbm affinity estimate (log intensity, higher = more binding, comparable within an allelic series) | 12.8 upbm affinity estimate (log intensity, higher = more binding, comparable within an allelic series) | 10.9 upbm affinity estimate (log intensity, higher = more binding, comparable within an allelic series) | 12.7 upbm affinity estimate (log intensity, higher = more binding, comparable within an allelic series) | 12 upbm affinity estimate (log intensity, higher = more binding, comparable within an allelic series) | 11.4 upbm affinity estimate (log intensity, higher = more binding, comparable within an allelic series) | 11.7 upbm affinity estimate (log intensity, higher = more binding, comparable within an allelic series) | 11.7 upbm affinity estimate (log intensity, higher = more binding, comparable within an allelic series) | 11 upbm affinity estimate (log intensity, higher = more binding, comparable within an allelic series) |
| CATAAAAG | 9.76 upbm affinity estimate (log intensity, higher = more binding, comparable within an allelic series) | 12.6 upbm affinity estimate (log intensity, higher = more binding, comparable within an allelic series) | 12.4 upbm affinity estimate (log intensity, higher = more binding, comparable within an allelic series) | 12 upbm affinity estimate (log intensity, higher = more binding, comparable within an allelic series) | 12.8 upbm affinity estimate (log intensity, higher = more binding, comparable within an allelic series) | 10.7 upbm affinity estimate (log intensity, higher = more binding, comparable within an allelic series) | 12.7 upbm affinity estimate (log intensity, higher = more binding, comparable within an allelic series) | 11.8 upbm affinity estimate (log intensity, higher = more binding, comparable within an allelic series) | 11.8 upbm affinity estimate (log intensity, higher = more binding, comparable within an allelic series) | 11.6 upbm affinity estimate (log intensity, higher = more binding, comparable within an allelic series) | 11.7 upbm affinity estimate (log intensity, higher = more binding, comparable within an allelic series) | 11.2 upbm affinity estimate (log intensity, higher = more binding, comparable within an allelic series) |
| ACCATAAA | 9.6 upbm affinity estimate (log intensity, higher = more binding, comparable within an allelic series) | 12.5 upbm affinity estimate (log intensity, higher = more binding, comparable within an allelic series) | 12.3 upbm affinity estimate (log intensity, higher = more binding, comparable within an allelic series) | 11.9 upbm affinity estimate (log intensity, higher = more binding, comparable within an allelic series) | 12.8 upbm affinity estimate (log intensity, higher = more binding, comparable within an allelic series) | 10.8 upbm affinity estimate (log intensity, higher = more binding, comparable within an allelic series) | 12.7 upbm affinity estimate (log intensity, higher = more binding, comparable within an allelic series) | 12 upbm affinity estimate (log intensity, higher = more binding, comparable within an allelic series) | 11.5 upbm affinity estimate (log intensity, higher = more binding, comparable within an allelic series) | 11.7 upbm affinity estimate (log intensity, higher = more binding, comparable within an allelic series) | 11.6 upbm affinity estimate (log intensity, higher = more binding, comparable within an allelic series) | 10.9 upbm affinity estimate (log intensity, higher = more binding, comparable within an allelic series) |
| ATTTTATG | 9.94 upbm affinity estimate (log intensity, higher = more binding, comparable within an allelic series) | 13 upbm affinity estimate (log intensity, higher = more binding, comparable within an allelic series) | 12.7 upbm affinity estimate (log intensity, higher = more binding, comparable within an allelic series) | 12.5 upbm affinity estimate (log intensity, higher = more binding, comparable within an allelic series) | 13.1 upbm affinity estimate (log intensity, higher = more binding, comparable within an allelic series) | 10.8 upbm affinity estimate (log intensity, higher = more binding, comparable within an allelic series) | 13 upbm affinity estimate (log intensity, higher = more binding, comparable within an allelic series) | 11.8 upbm affinity estimate (log intensity, higher = more binding, comparable within an allelic series) | 12.1 upbm affinity estimate (log intensity, higher = more binding, comparable within an allelic series) | 11.5 upbm affinity estimate (log intensity, higher = more binding, comparable within an allelic series) | 12.1 upbm affinity estimate (log intensity, higher = more binding, comparable within an allelic series) | 11.4 upbm affinity estimate (log intensity, higher = more binding, comparable within an allelic series) |
| CCCTCACC | 8.63 upbm affinity estimate (log intensity, higher = more binding, comparable within an allelic series) | 9.5 upbm affinity estimate (log intensity, higher = more binding, comparable within an allelic series) | 9.97 upbm affinity estimate (log intensity, higher = more binding, comparable within an allelic series) | 8.28 upbm affinity estimate (log intensity, higher = more binding, comparable within an allelic series) | 9.44 upbm affinity estimate (log intensity, higher = more binding, comparable within an allelic series) | – | 9.56 upbm affinity estimate (log intensity, higher = more binding, comparable within an allelic series) | – | 9.96 upbm affinity estimate (log intensity, higher = more binding, comparable within an allelic series) | – | 8.43 upbm affinity estimate (log intensity, higher = more binding, comparable within an allelic series) | 9.7 upbm affinity estimate (log intensity, higher = more binding, comparable within an allelic series) |
| ATCGTAAA | 9.78 upbm affinity estimate (log intensity, higher = more binding, comparable within an allelic series) | 12.6 upbm affinity estimate (log intensity, higher = more binding, comparable within an allelic series) | 12.7 upbm affinity estimate (log intensity, higher = more binding, comparable within an allelic series) | 11.9 upbm affinity estimate (log intensity, higher = more binding, comparable within an allelic series) | 12.9 upbm affinity estimate (log intensity, higher = more binding, comparable within an allelic series) | 10.9 upbm affinity estimate (log intensity, higher = more binding, comparable within an allelic series) | 12.6 upbm affinity estimate (log intensity, higher = more binding, comparable within an allelic series) | 12.1 upbm affinity estimate (log intensity, higher = more binding, comparable within an allelic series) | 12.1 upbm affinity estimate (log intensity, higher = more binding, comparable within an allelic series) | 11.8 upbm affinity estimate (log intensity, higher = more binding, comparable within an allelic series) | 11.4 upbm affinity estimate (log intensity, higher = more binding, comparable within an allelic series) | 10.8 upbm affinity estimate (log intensity, higher = more binding, comparable within an allelic series) |
